From PubChem
Rows were chosen to be rich in hits. Some 0.71% of all compounds tested hit in one or more screens of this group.
Cardiac RTF inh – cardiac RTF calcium desensitization; IANBD-labeled cardiac RTF, Ca2+ fluorescence; inhibition, % at 7.15 µM; P19429+P45379; 0.12% of 340,000 active;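 active means inhibition above the mean inhibition of all tested compounds plus 3 SD, cut at about 17% in these data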;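 further: assay run at fixed EC70 calcium of 1.6 mM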
IDE cell activ – IDE (human) activation, cell-based; HEK cells, FAbeta-B cleavage, fluorescence polarization; 0% vehicle, 100% cell-free pure enzyme wells; P14735; activation, % at 5.96 µM; AID 493087; 0.073% of 340,000 active;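 active means activation above the mean of all tested compounds plus 3 SD, set per screening campaign, cut at about 17% in these data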
Target sequence (P14735 whole entry, looked up): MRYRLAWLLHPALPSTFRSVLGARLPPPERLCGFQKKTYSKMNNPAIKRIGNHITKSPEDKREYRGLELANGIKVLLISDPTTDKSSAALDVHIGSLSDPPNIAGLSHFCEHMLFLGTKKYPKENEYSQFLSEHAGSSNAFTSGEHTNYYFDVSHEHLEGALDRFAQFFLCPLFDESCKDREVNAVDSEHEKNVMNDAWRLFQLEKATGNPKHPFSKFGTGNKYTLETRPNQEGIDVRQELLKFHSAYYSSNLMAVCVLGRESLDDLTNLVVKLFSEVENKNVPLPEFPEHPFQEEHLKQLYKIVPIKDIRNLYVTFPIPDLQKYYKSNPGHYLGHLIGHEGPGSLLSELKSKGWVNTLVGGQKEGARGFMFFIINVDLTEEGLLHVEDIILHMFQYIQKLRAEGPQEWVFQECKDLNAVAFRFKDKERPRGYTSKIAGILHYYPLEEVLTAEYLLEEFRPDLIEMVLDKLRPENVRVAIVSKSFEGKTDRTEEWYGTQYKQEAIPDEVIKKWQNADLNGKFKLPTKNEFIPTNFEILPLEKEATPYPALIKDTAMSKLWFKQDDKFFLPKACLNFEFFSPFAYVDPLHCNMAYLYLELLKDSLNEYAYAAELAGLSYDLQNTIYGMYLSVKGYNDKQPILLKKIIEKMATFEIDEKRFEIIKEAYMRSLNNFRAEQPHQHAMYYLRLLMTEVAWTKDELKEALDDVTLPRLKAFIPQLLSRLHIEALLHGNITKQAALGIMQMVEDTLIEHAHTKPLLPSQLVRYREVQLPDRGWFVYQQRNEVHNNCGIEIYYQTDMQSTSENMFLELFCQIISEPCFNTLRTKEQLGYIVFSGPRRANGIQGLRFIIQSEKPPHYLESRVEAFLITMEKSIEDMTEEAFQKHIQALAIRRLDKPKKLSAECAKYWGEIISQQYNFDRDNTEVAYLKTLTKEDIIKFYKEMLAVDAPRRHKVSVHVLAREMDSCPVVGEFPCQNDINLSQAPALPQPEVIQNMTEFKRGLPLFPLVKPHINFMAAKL
cardiac RTF act – increases calcium sensitivity of human cardiac regulated thin filaments | P19429+P45379 | IANBD-labeled TnC RTF fluorescence at EC20 calcium; 0% EC20 calcium, 100% full calcium | activation, % at 7.2 µM | 0.24% of 340,000 active | AID 493008;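 active means activation above the mean over all tested compounds plus 3 SD, cut at about 30% in these data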;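 further: rise in fluorescence read as greater calcium sensitivity of cardiac thin filaments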
IDE inh – cellular human IDE inhibition | P14735 | HEK cells, FAbetaB cleavage, fluorescence polarization | inhibition, % at 5.59 µM | 0.41% of 320,000 active | AID 434962;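 active means percent inhibition above the average of all tested compounds plus 3 SD, set per screening campaign, cut at about 16% in these data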;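 further: IDE supplied by intact live HEK cells; FP after avidin binding of uncleaved biotin substrate so inhibition keeps polarization high; 0% = DMSO wells and 100% = 60 µM reference IDE inhibitor Ii1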
* hit, by the source's call; ! = not active in a repeat.

Results for COc1cccc2c1C(=O)c1c(O)c3c(c(O)c1C2=O)C[C@@](O)(C(C)=O)C[C@@H]3O[C@H]1C[C@H](N)[C@H](O)[C@H](C)O1 ?
Cardiac RTF inh: -334; IDE cell activ: 19*; cardiac RTF act: 291*

How did CCc1ccc(C2C(C#N)=C(N)SC(N)=C2C#N)cc1 do in these assays?
Cardiac RTF inh: -43; IDE cell activ: -4; cardiac RTF act: 40*; IDE inh: 4

What do the screens show for `COc1cc(C2Nc3cccc4cccc(c34)N2)cc(OC)c1OC(C)=O`?
Cardiac RTF inh: 11; IDE cell activ: 0; cardiac RTF act: -3; IDE inh: -8

Results for COc1cccc2c1C(=O)c1c(O)c3c(c(O)c1C2=O)CC(O)(C(=O)CO)CC3OC1CC(N(C)C)C(O)C(C)O1 (configuration not stated) ?
Cardiac RTF inh: -269; IDE cell activ: 0; cardiac RTF act: 201*

Results for O=C(CCc1nc(-c2ccc(F)cc2)no1)Nc1cccc(C(=O)NC2CC2)c1 ?
Cardiac RTF inh: -7; IDE cell activ: -2; cardiac RTF act: -4; IDE inh: 5

What do the screens show for `CCC(C)OC(=O)C1=C(C)NC2=C(C(=O)C(C(=O)OC)C(C)C2)C1c1ccc(N(C)C)cc1` (configuration not stated)?
Cardiac RTF inh: 2; IDE cell activ: 17*; cardiac RTF act: -8; IDE inh: 0

What do the screens show for `CC1(C)CC(NCCN2CCN(C3=CC(=C(C#N)C#N)CC(C)(C)C3)CC2)=CC(=C(C#N)C#N)C1`?
Cardiac RTF inh: -8; IDE cell activ: 1; cardiac RTF act: 9; IDE inh: 4

How did O=C1C(=Cc2ccco2)CCCC1=Cc1ccco1 do in these assays?
Cardiac RTF inh: -19; IDE cell activ: -40; cardiac RTF act: 18

Results for Cc1cccc(NC(=O)CCN2CCCCC2)c1 ?
Cardiac RTF inh: -2; IDE cell activ: 0; cardiac RTF act: 0; IDE inh: -1

How did COc1ccc(OC)c(C(=O)COC(=O)CN2C(=O)NC3(CCCCC3C)C2=O)c1 (configuration not stated) do in these assays?
Cardiac RTF inh: -7; IDE cell activ: 22*; cardiac RTF act: -1; IDE inh: -2

What do the screens show for `O=C1/C(=C/c2ccc(O)cc2)SC(=S)N1Cc1cccnc1`?
Cardiac RTF inh: -1; IDE cell activ: -19; cardiac RTF act: -6; IDE inh: 22*

What do the screens show for `COc1cc(/C=C2\SC(=Nc3ccc(Cl)c(C(=O)O)c3)NC2=O)c(Br)c(Br)c1O`?
Cardiac RTF inh: -135; IDE cell activ: -96; cardiac RTF act: 70*

What do the screens show for `Cc1c(Cl)c([N+](=O)[O-])nn1CC(=O)NC(C)c1ccccc1` (configuration not stated)?
Cardiac RTF inh: 4; IDE cell activ: 3; cardiac RTF act: -2; IDE inh: 3

What do the screens show for `C[C@H]1CN=C(Nc2ccccc2)N1CCC1CCCCC1`?
Cardiac RTF inh: 9; IDE cell activ: -2; cardiac RTF act: 0; IDE inh: 1

What do the screens show for `CCN(Cc1ccccc1)C(=O)CC(=O)N(CC)Cc1ccccc1`?
Cardiac RTF inh: -6; IDE cell activ: -2; cardiac RTF act: -2; IDE inh: 4

Results for O=C(NCc1ccc(F)cc1)c1cccc2c1C(=O)c1ccc(N3CCC(Cc4ccccc4)CC3)cc1S2(=O)=O ?
Cardiac RTF inh: -441; IDE cell activ: 3; cardiac RTF act: 232*; IDE inh: 5

What do the screens show for `Oc1c(C=Nc2cccc3cccnc23)sc2ccccc12`?
IDE inh: 49*

How did CN1CCS/C1=C\C=C1/SC(=S)N(CC(=O)O)C1=O do in these assays?
Cardiac RTF inh: -315; IDE cell activ: -101; cardiac RTF act: 268*

How did Cc1cc(/C=C2\SC(=S)N(C)C2=O)c(C)n1-c1ccc(O)cc1 do in these assays?
Cardiac RTF inh: -36; IDE cell activ: -20; cardiac RTF act: 14; IDE inh: 15

Results for Cc1onc(-c2ccccc2)c1NC(=O)N(CCC#N)Cc1cccs1 ?
Cardiac RTF inh: -7; IDE cell activ: 9; cardiac RTF act: -4; IDE inh: 1

How did C#CCOCCOCCOCCNc1nc(N2CCN(C(=O)CCCCCCCCCCNC(=O)[C@H]([C@@H](C)CC)n3cc(CCCCCN)nn3)CC2)nc(N2CCN(C(=O)CCCCCCCCCCNC(=O)[C@@H]([C@H](C)O)n3cc(C)nn3)CC2)n1 do in these assays?
Cardiac RTF inh: 2; IDE cell activ: 39*; cardiac RTF act: -4; IDE inh: -11

Results for CC(=O)c1sc(N/N=C/c2cccc(O)c2)nc1C ?
Cardiac RTF inh: -4; IDE cell activ: -13; cardiac RTF act: 2; IDE inh: 12

How did COc1ccccc1-c1c(C(F)(F)F)oc2cc(OC(=O)c3ccc([N+](=O)[O-])cc3)ccc2c1=O do in these assays?
Cardiac RTF inh: 13; IDE cell activ: -13; cardiac RTF act: 5; IDE inh: 17*

How did CCC(=Cc1ccccc1O)c1ccncc1 do in these assays?
Cardiac RTF inh: -3; IDE cell activ: 6; cardiac RTF act: -1

Results for COc1ccc(-n2nc3c(N4CCC(C(=O)NCc5ccco5)CC4)nnc(C)c3c2C)cc1 ?
Cardiac RTF inh: -2; IDE cell activ: -4; cardiac RTF act: 30*; IDE inh: 5

What do the screens show for `O=C1NC(=S)S/C1=C/c1ccc(N2CCOCC2)o1`?
Cardiac RTF inh: -5; IDE cell activ: -21; cardiac RTF act: 34*; IDE inh: 8

Results for CS(=O)(=O)Cc1ccc(C(=O)N2CCN(C(=O)c3cccs3)CC2)cc1 ?
Cardiac RTF inh: -4; IDE cell activ: 0; cardiac RTF act: -4; IDE inh: 6

How did CN1CC=C2C(C#N)=C(N)C(C#N)(C#N)C(c3ccsc3)C2C1 (configuration not stated) do in these assays?
Cardiac RTF inh: -33; IDE cell activ: -4; cardiac RTF act: 28; IDE inh: -6

How did N#CC(C#N)=C1C=C2C=C(N3CCOCC3)CCC2CC1 (configuration not stated) do in these assays?
Cardiac RTF inh: inactive; IDE cell activ: 58*; cardiac RTF act: active

How did CN(C)NC(=O)c1ccc([N+](=O)[O-])s1 do in these assays?
Cardiac RTF inh: 5; IDE cell activ: 0; cardiac RTF act: 31*; IDE inh: 0

Results for C#CCOCCOCCOCCNc1nc(N2CCN(C(=O)CCCCCCCCCCNC(=O)[C@H](CCCCN)n3cc(C)nn3)CC2)nc(N2CCN(C(=O)CCCCCCCCCCNC(=O)[C@@H]([C@H](C)CC)n3cc(CCCCCN)nn3)CC2)n1 ?
Cardiac RTF inh: 2; IDE cell activ: 39*; cardiac RTF act: 3; IDE inh: 4

How did NS(=O)(=O)c1ccc(N=Nc2c[nH]c(=O)c(O)c2)cc1 do in these assays?
Cardiac RTF inh: -37; IDE cell activ: 1; cardiac RTF act: 58*; IDE inh: 3

Results for Cc1ccc(SCC(=O)NC(C)c2ccccc2)cc1 (configuration not stated) ?
Cardiac RTF inh: -7; IDE cell activ: 2; cardiac RTF act: 2; IDE inh: 3

How did COC(=O)/C=C1\SC(=Nc2ccc(Cl)c(Cl)c2)NC1=O do in these assays?
Cardiac RTF inh: 2; IDE cell activ: 6; cardiac RTF act: 1; IDE inh: 0

Results for O=C(COC(=O)c1cnccn1)NC(=O)c1ccccc1 ?
Cardiac RTF inh: -1; IDE cell activ: 0; cardiac RTF act: -4; IDE inh: 2

What do the screens show for `Cc1cc(O)c(C=O)c2c1C(=O)Oc1c(CO)c(O)c3c(c1O2)C(O)OC3=O` (configuration not stated)?
Cardiac RTF inh: 30*; IDE cell activ: 2; cardiac RTF act: -29; IDE inh: -1
